High-throughput results from PubChem.
A selection: hits, their analogues and other compounds. The true share with any hit is near 12%.
Sfp PPTase inh: blocks B. subtilis Sfp PPTase activity. Q9F4F7. Biochemical Sfp PPTase activity, qHTS. Potency, µM, for the others: largest response in the series, negative = inhibition, most hits filed as inhibitors. 310,000 tested, 3.5% active;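 further: the enzyme is Sfp with the accession as filed and its product quenches rhodamine fluorescence; 0% = enzyme reaction without inhibitor and -100% = no enzyme wells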
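Buffer: 50 mM Hepes-Na pH 7.6, 10 mM MgCl2, 0.01% Nonidet P-40, 0.01% BSA. Enzyme 15 nM, pre-exposed to compound 15 min; substrates then added and fluorescence change tracked over 30 min.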
BAZ2B inh: blocks human BAZ2B; Q9UIF8; AlphaScreen BAZ2B-H3K14Ac peptide displacement; Potency, µM (series often up to 114 µM), for inactives: at the highest dose activity change, negative = inhibition, hits mostly inhibitors; 360,000 tested, 4.4% active; AID 504333; further: on the % scale 0 is the no-effect control and ±100 the full control effect; nearly all actives have a fitted effect of over 60% in size
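Complex of BAZ2B and biotin-H3K14Ac (50 nM apiece) forms over 30 min at RT, then faces library compounds up to 110 uM for another 30 min; AlphaScreen beads added, 20 min dark incubation, luminescence read.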
HP1b binding inh: inhibitors of HP1-beta chromodomain binding to methylated histone tails; Potency, µM (top dose mostly 114 µM), for the others: at the highest dose activity change, negative = inhibition, usual class: inhibitors; AID 540317; AlphaScreen HP1-beta / biotin-H3K9me3 peptide binding; P83916; 390,000 tested, 0.56% active; further: nearly all actives have a fitted effect of over 70% in size
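Compound inhibition of the preformed complex between 50 nM HP1-beta and 50 nM biotinylated H3K9me3 peptide was read by AlphaScreen. Buffer was PBS pH 7.4 with 0.01% Tween-20. Incubations ran 30 min at room temperature, with 10 ug/mL donor/acceptor beads.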
L3MBTL1 inh: inhibitors of human L3MBTL1. AlphaScreen L3MBTL1–H3K9me1 peptide binding. 230,000 tested, 0.66% active. Potency, µM (titrated, usually from 57.1 µM), for the others: at the highest dose activity, negative = inhibition, actives largely listed as inhibitors. AID 485360; further: on the % scale 0 is the no-effect control and ±100 the full control effect; nearly all actives have a fitted effect of over 60% in size
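AlphaScreen assay: L3MBTL1 (50 nM final) was preincubated 30 min at room temperature with biotinylated H3(1-15)K9me1 peptide (75 nM final), then 30 min with library compounds; streptavidin donor and nickel chelate acceptor beads (10 ug/mL final) added, 30 min dark.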
G9a block: inhibitors of human histone lysine methyltransferase G9a; Q96KQ7; G9a H3K9 monomethylation, AlphaScreen, 2 h; Potency, µM (titrated, usually from 102 µM), inactives show top-dose activity, negative = inhibition, hits mostly inhibitors; 350,000 tested, 8.8% active; further: on the % scale 0 is the no-effect control and ±100 the full control effect; nearly all actives have a fitted effect of over 75% in size
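Methyltransferase reactions run at room temperature for 2 h (20 nM enzyme, 500 nM biotin-H3K9 peptide, 20 uM SAM) after a 15 min compound preincubation; product detected by AlphaScreen beads and anti-H3K9me1 antibody.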
JMJD2A Tudor: inhibitors of human JMJD2A Tudor domain; O75164; AlphaScreen JMJD2A-Tudor / H3K4me3 peptide binding; Potency, µM (doses to about 114 µM), without a hit: top-dose activity change, negative = inhibition, usual class: inhibitors; 390,000 tested, 4.4% active; further: on the % scale 0 is the no-effect control and ±100 the full control effect; nearly all actives have a fitted effect of over 50% in size
The depositor's hits bear a star; ? = inconclusive; . = no result given; [ ] = another dose, or the depositor's remark. The call rests on the fitted dose curve; in most records, active means well fitted curve in the direction sought with a large enough effect; inconclusive means small, poorly fitted or top-dose-only effect, or another doubt; inactive means no such curve, though single readings can be large; an effect the other way counts as inactive or inconclusive. Potency means the concentration at half of the fitted maximal effect.

SMILES	Sfp PPTase inh	BAZ2B inh	HP1b binding inh	L3MBTL1 inh	G9a block	JMJD2A Tudor
CCN(CC)Cc1cc2[nH]c3c4ccc(Cl)cc4ncc3c2cc1OC	-27.6%	-18.1%	31.1%	.	44.7µM*	-23.2%
Cn1nc(-c2ccccc2)c(C(=O)NC(C(=O)O)c2ccccc2)c1Cl (stereo not drawn)	1.0%	50.1µM*	23.3%	5.9%	.	-11.9%
Cc1cccc(NC(=O)Cn2nnc(C(=O)Nc3ccccc3Br)c2N)c1C	.	13.3%[57.1 µM]	35.0%	.	-4.6%[59 µM]	-15.5%
COc1ccc(-c2nn(-c3ccccc3)cc2/C=C/C(=O)OCC(=O)Nc2ccccc2C#N)cc1	14.5%	0.2%	-1.8%	-9.0%	24.5%[12.7 µM]	-24.6%
Cc1c(Cl)cccc1NC(=O)CSc1ncccc1C(=O)Oc1ccccc1Cl	.	0.6%	20.6%	.	-3.9%[59 µM]	-1.5%
COc1ccc(S(=O)(=O)NCCSCc2ccco2)cc1	-24.5%	50.1µM*	0.4%	.	-13.8%[12.7 µM]	-29.9%
COc1ccc(C2C(C(=O)O)c3ccccc3C(=O)N2C)cc1Br (stereo not drawn)	3.9%	-29.1%	64.2%	0.0%[11.4 µM]	3.98µM*	-9.3%
O=C(Nc1ccc2oc(-c3ccccc3)nc2c1)c1ccc2c(c1)OCCO2	8.0%	-9.3%	27.6%	3.1%	?	4.4%
Cc1cccc(C(=O)NC(=S)Nc2ccc(N3CCOCC3)cc2)c1	-6.7%	31.6µM*	?	-22.2%	7.94µM*	?
CCOc1ccc(NC2=CC(=O)C(=O)c3ccccc32)cc1	.	.	-7.5%	.	.	-28.5%
Nc1nc(N)c2[nH]c(=S)[nH]c2n1	.	.	?	.	.	3.55µM*
O=C1CCCC2=C1C1(CCCC1)N=C(Nc1nc3cc(Br)ccc3o1)N2	.	.	.	.	.	-23.4%
CCOC(=O)N1CCN(C(=O)c2ccc3nc(N4CCC(C)CC4)sc3c2)CC1	-3.0%	-0.9%	6.5%	4.0%	20.0%[0.0925 µM]	-12.7%
Cc1ccc(/C=C2\SC(N3CCCCC3)=NC2=O)cc1	-1.3%	2.1%	-17.6%	-4.2%	15.5%	?
Cc1ccc(-c2ccc(/C=N\NC(=O)C3C(=O)NCC3c3ccccc3)o2)cc1Cl (stereo not drawn)	50.1µM*	1.8%	-6.6%	.	?	?
N#CC(C#N)=C(N)/C(C#N)=C/c1cc(O)c(O)c(O)c1	39.8µM*	11.2µM*	17.8µM*	?	5.62µM*	17.8µM*
NC(CC(=O)Nc1ccc(Oc2cc(F)c(F)cc2Br)cc1)C(=O)O (stereo not drawn)	-12.9%	.	.	.	.	.
CCCCCCC(=O)N(O)C1CC(=O)N(c2ccc(Cl)cc2)C1=O (stereo not drawn)	25.1µM*	-19.2%	39.8µM*	-0.8%	.	31.6µM*
COC(=S)Nc1cccc(C(F)(F)F)c1	8.2%	-9.3%	41.7%	66.7%	.	5.0%
Cc1ccnc(NS(=O)(=O)c2ccc(N3C(=O)c4c(Cl)c(Cl)c(Cl)c(Cl)c4C3=O)cc2)n1	-9.7%	?	?	7.7%	?	89.1µM*
CCOc1ccc(C(=O)NCCN2CCOCC2)cc1	3.6%	-13.5%	28.1%	6.6%	6.3%	2.1%
CC1CC(N(C(=O)c2ccco2)c2ccccc2)c2ccccc2N1C(=O)c1ccco1 (stereo not drawn)	13.8%	-3.3%	-8.8%	.	-37.2%[59 µM]	-31.8%
O=C(O)c1cn[nH]c1-c1cccc([N+](=O)[O-])c1	14.5%	-22.4%	1.9%	.	35.5µM*	-29.2%
Cc1ccsc1C(=O)NNC(=O)Nc1ccc(Cl)c(Cl)c1	-11.8%	3.4%	-16.8%	1.6%	14.8%[59 µM]	3.1%[11.4 µM]
O=C(N/N=C/c1ccncc1)c1cccc(NC(=O)c2ccc(Cl)cc2)c1	-18.7%	-4.3%	?	22.7%	15.8µM*	-28.8%
SMILES	Sfp PPTase inh	BAZ2B inh	HP1b binding inh	L3MBTL1 inh	G9a block	JMJD2A Tudor
O=C1CSC(=S)N1N=Cc1ccc2c(c1)OCO2	.	.	-5.4%	.	.	-24.3%
CCc1ccccc1N(C)C(=O)c1nn(-c2ccc(OC)cc2)c(=O)c2c1c1ccccc1n2C	.	.	36.1%	.	-3.6%[59 µM]	2.3%
COc1ccc(N2CCN(C(=O)CN=C3NS(=O)(=O)C(c4ccc(C)cc4)=C3C)CC2)cc1	-14.6%	-8.4%	-3.6%	-14.3%	39.8µM*	-24.1%
COC(=O)CSc1nc2c(c(-c3ccc(C)o3)c1C#N)CCCC2	50.1µM*	-6.9%	16.6%	.	?	46.8%
Cc1ccc(-c2nn3c(-c4ccco4)nnc3c3ccccc23)cc1S(=O)(=O)NCC1CCCO1 (stereo not drawn)	50.1µM*	-25.2%	8.1%	2.0%	20µM*	-21.3%[57.1 µM]
COc1ccc(C(=O)Nc2ccc(NC(=O)c3ccccc3)cc2)cc1S(=O)(=O)N1CCOCC1	7.9%	-14.3%	15.5%	.	?	8.8%
COc1ccc(C(=O)Nc2ccccc2N2CCCC2)cc1S(=O)(=O)N1CCOCC1	.	1.7%	2.0%	-3.2%	10µM*	-28.8%
O=C(CSc1nncc2ccccc12)Nc1ccc(C(=O)O)cc1	50.1µM*	?	39.5%	.	.	-7.6%
Cc1cc(C)cc(C(=O)NC(CC(N)=O)c2ccc(NC3CCCCCCCCCCC3)c([N+](=O)[O-])c2)c1 (stereo not drawn)	-9.4%	?	-3.4%	2.4%	44.7µM*	?
COC(=O)CN1C(=O)[C@H]2[C@@H](c3ccc(C)o3)N3C(=O)CN(Cc4ccc(-c5ccccc5)cc4)C(=O)[C@@]3(C)[C@H]2C1=O	12.6µM*	-17.7%	33.5%	7.6%	39.8µM*	-19.7%
COc1ccc(CNC(=O)CNC(c2ccccc2)c2ccccc2)cc1OC	17.9%	-37.1%	-4.1%	.	5.6%	-13.0%
COc1cc2c(cc1OC)-c1cc(NC3CCCCCCC3)nc(=O)n1CC2	0.3%	-29.0%	16.2%	4.4%	44.7µM*	-20.3%
CC1CCCN(C(=O)C2CCN(CC3CC=CCC3)CC2)C1 (stereo not drawn)	-3.9%	6.9%	?	4.5%	?	8.91µM*
CCCN1CC(CSC)C[C@H]2c3cccc4[nH]cc(c34)C[C@H]21 (stereo partly drawn)	8.1%	.	.	.	-29.6%[2.33 µM]	.
Fc1ccc(CN2CCc3nc(N4CCN(c5ccccc5F)CC4)ncc3C2)c(F)c1	.	-8.8%	12.7%	.	7.9%[59 µM]	-9.3%
Cc1ccc(Cl)cc1NC(=O)CSc1nc2ccccc2c2nc(-c3ccccc3)nn12	.	2.3%	44.1%	.	10.0%[59 µM]	-8.3%
COc1ccc(NC(=O)Cn2nc(-c3ccncc3)ccc2=O)cc1Cl	.	4.2%	14.1%[57 µM]	.	1.2%[59 µM]	-11.9%
COc1cc(N/N=C/c2ccccc2O)ncn1	2.1%	28.2µM*	9.0%	?	21.7%	44.7µM*
Cc1ccc(NC(=O)CN2C(=O)S/C(=C\c3ccc(-c4cccc(C(=O)O)c4C)o3)C2=O)cc1	?	25.1µM*	.	.	11.2µM*	.
COCCNC(=O)CSc1nnc(NC(=O)C2CC(=O)N(c3ccccc3OC)C2)s1 (stereo not drawn)	50.1µM*	-5.2%	33.0%	.	-3.5%[12.7 µM]	-14.0%
Cc1ccc(-c2cc(C(=O)Nc3ccc(S(=O)(=O)Nc4nc(C)cc(C)n4)cc3)c3ccccc3n2)cc1	-0.3%	?	?	-11.8%	50.1µM*	-18.5%
Clc1ccccc1C1Nc2cccc3cccc(c23)N1	-28.8%	70.8µM*	?	?	.	?
